# Values joined by “and” are separate entries in the source; they are usually repeats but may differ in a detail not shown here. Equal values may be shown once. Results filed as inconclusive are left out. Active and inactive are the calls of the source. Unless noted, the call rests on the fitted dose curve.
# Assay: qHTS assay to identify small molecule agonists of the hypoxia (HIF-1) signaling pathway (AID 1224846; active means well fitted activation curve with a large enough effect in the signal ratio in the repeat runs, not every such curve was filed as active; the % refers to the signal ratio)
# Details: HRE-bla ME-180 cells, beta-lactamase ratio, 17 h; series mostly up to 76.8 µM; activation: at the top concentration
# Summary of the method: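 ME-180 HRE-bla reporter cells; compounds in DMSO, 17 h at 37C; read-out beta-lactamase via CCF4-AM FRET.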
# On the % scale 0 is the no-effect control and ±100 the full control effect.
SMILES,activation,outcome
CCC(Cl)CCl (stereo unspecified),-0.472% (inactive),
Cc1ccccc1C(=O)Nc1cccc(OC(C)C)c1,-1.08% (inactive),
CCBr,0.262% (inactive),
CCOP(=O)(OCC)SCCSCC,,inactive
CC(=O)CCC(C)=O,1.1% (inactive),
Nc1nc(=S)[nH][nH]1,-1.02% (inactive),
c1ccc(CN2CCNCC2)cc1,0.908% [at 199 µM] (inactive),
CC(C)(Cl)[N+](=O)[O-],-1.23% (inactive),
COC(=O)C(Cl)C(=O)OC,-1.04% [at 35.5 µM] (inactive),
O=C(NC(=O)c1c(F)cccc1F)Nc1ccc(OC(F)(F)C(F)OC(F)(F)F)c(Cl)c1 (stereo unspecified),3.09% [at 35.5 µM] (inactive),
CCCCC(CC)COP(=O)(Oc1ccccc1)Oc1ccccc1 (stereo unspecified),2.58% (inactive),
CCOP(O)OCC,-0.0679% (inactive),
O=C(O)CC(Cl)C(=O)O (stereo unspecified),-0.121% (inactive),
Nc1ccc([N+](=O)[O-])cc1[N+](=O)[O-],0.041% (inactive),
BrCC(Br)C1CCC(Br)C(Br)C1 (stereo unspecified),0.419% (inactive),
N#C/C(N)=C(/N)C#N,1.44% (inactive),
BrCCCCBr,-1.31% (inactive),
Cn1sc(Cl)cc1=O,-1.13% (inactive),
C=CC(=O)NCNC(=O)C=C,2% (inactive),
COC(C)(C)CCC[C@H](C)C/C=C/C(C)=C/C(=O)OC(C)C,0.973% (inactive),
CC(C)(OO)c1ccccc1,-1.32% (inactive),
ClP(Cl)(Cl)(Cl)Cl,0.264% (inactive),
CC(=O)C(C)(C)C,-0.716% (inactive),
O=C(NCc1cccnc1)Nc1ccc([N+](=O)[O-])cc1,0.0793% (inactive),
Cc1ccc(N)cc1C,-0.163% (inactive),

# Assay: qHTS assay to identify small molecule agonists of H2AX - cell viability counter screen (AID 1224847); further: nearly all actives have a fitted effect of over 30% in size; further: potency means the concentration at half of the fitted maximal effect; on activity change, negative = cytotoxicity: top concentration of the series differs between compounds
# Details: CHO-K1 viability, CellTiter-Glo luminescence, 3 h; series mostly up to 154 µM; activity change, negative = cytotoxicity: at the top concentration
# Summary of the method: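 Compounds tested at 15 concentrations were incubated 3 hr at 37C with wild-type CHO-K1 cells; cellular ATP-based luminescence (CellTiter-Glo) indicated viability.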
SMILES,"activity change, negative = cytotoxicity",Potency
CCC(Cl)CCl (stereo unspecified),1.79% (inactive),
O=C(O)C(F)(F)C(F)(F)C(F)(F)C(F)(F)C(F)(F)C(F)(F)C(F)(F)C(F)(F)C(F)(F)F,1.82% (inactive),
CCBr,0.701% (inactive),
CCOP(=O)(OCC)SCCSCC,,inactive
Nc1nc(=S)[nH][nH]1,-0.0089% (inactive),
CC(C)(Cl)[N+](=O)[O-],-1.64% (inactive),
CN1C[C@H](CNC(=O)OCc2ccccc2)C[C@@H]2c3cccc4c3c(cn4C)C[C@H]21,-5.75% [at 70.9 µM] (inactive),
CC(=O)c1cc2c(cc1C)C(C)(C)C(C)CC2(C)C (stereo unspecified),,89.8 µM (active)
CCOP(=O)(OCC)Oc1ccc([N+](=O)[O-])cc1,,inactive
O=C(NC(=O)c1c(F)cccc1F)Nc1ccc(OC(F)(F)C(F)OC(F)(F)F)c(Cl)c1 (stereo unspecified),-2.94% [at 70.9 µM] (inactive),
CC(C)N(CCC(C(N)=O)(c1ccccc1)c1ccccn1)C(C)C (stereo unspecified),2.35% [at 70.9 µM] (inactive),
O=C(O)CC(Cl)C(=O)O (stereo unspecified),1.92% (inactive),
NCC(CC(=O)O)c1ccc(Cl)cc1 (stereo unspecified),-1.04% [at 0.582 µM] (inactive),
CCC(C)(NC(=O)c1cc(Cl)c(C)c(Cl)c1)C(=O)CCl (stereo unspecified),,114 µM (active)
N#C/C(N)=C(/N)C#N,-0.504% (inactive),
Cn1sc(Cl)cc1=O,-0.445% (inactive),
C=CC(=O)NCNC(=O)C=C,-0.0266% (inactive),
COC(C)(C)CCC[C@H](C)C/C=C/C(C)=C/C(=O)OC(C)C,-8.53% (inactive),
CC(C)(OO)c1ccccc1,-4.17% (inactive),
ClP(Cl)(Cl)(Cl)Cl,-0.68% (inactive),
CC(=O)C(C)(C)C,0.722% (inactive),
Cc1ccc(N)cc1C,1.37% (inactive),

# Assay: qHTS assay to identify small molecule antagonists of the estrogen related receptor (ERR) signaling pathway from Tox21 library (AID 1224848; active means well fitted inhibition curve with a large enough effect in the repeat runs; further: nearly all actives have a fitted effect of over 50% in size; further: potency means the concentration at half of the fitted maximal effect)
# Details: ERR reporter cell line, luciferase antagonist mode, 18 h; series mostly up to 92.4 µM; activity, negative = inhibition: at the top concentration
# Summary of the method: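 Compounds dissolved in DMSO are pin-transferred onto ERR reporter cells (2,000 per well) that have settled for 6 h at 37 C. Plates then incubate 18 h at 37 C before ONE-Glo luciferase reagent and a luminescence read 30 min later.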
SMILES,"activity, negative = inhibition",Potency
NC(=O)CI,-29% (inactive),
CCC(Cl)CCl (stereo unspecified),-2.55% (inactive),
O=C(O)C(F)(F)C(F)(F)C(F)(F)C(F)(F)C(F)(F)C(F)(F)C(F)(F)C(F)(F)C(F)(F)F,7.64% (inactive),
CCBr,10.1% (inactive),
CCOP(=O)(OCC)SCCSCC,,inactive
Nc1nc(=S)[nH][nH]1,5.23% (inactive),
CCOP(=O)(OCC)Oc1ccc([N+](=O)[O-])cc1,,13.9 µM (active) and 12.2 µM (active)
O=C(NC(=O)c1c(F)cccc1F)Nc1ccc(OC(F)(F)C(F)OC(F)(F)F)c(Cl)c1 (stereo unspecified),-17.7% [at 42.5 µM] (inactive),
CC(C)N(CCC(C(N)=O)(c1ccccc1)c1ccccn1)C(C)C (stereo unspecified),3.77% [at 42.5 µM] (inactive),
O=C(O)CC(Cl)C(=O)O (stereo unspecified),11.6% (inactive),
NCC(CC(=O)O)c1ccc(Cl)cc1 (stereo unspecified),4.98% [at 0.349 µM] (inactive),
CCC(C)(NC(=O)c1cc(Cl)c(C)c(Cl)c1)C(=O)CCl (stereo unspecified),,9.75 µM (active)
N#C/C(N)=C(/N)C#N,0.259% (inactive),
Cn1sc(Cl)cc1=O,0.702% (inactive),
C=CC(=O)NCNC(=O)C=C,63% (inactive),
S=C=NCc1ccccc1,-27.3% (inactive),
C=CCN1CC[C@]23c4c5ccc(O)c4O[C@H]2C(=O)CC[C@@]3(O)[C@H]1C5,-10.6% [at 42.5 µM] (inactive),
CC(C)(OO)c1ccccc1,8.69% (inactive),
ClP(Cl)(Cl)(Cl)Cl,-0.967% (inactive),
CC(=O)C(C)(C)C,-0.0563% (inactive),
Cc1ccc(N)cc1C,29.7% (inactive),

# Assay: qHTS assay to identify small molecule agonists of the estrogen related receptor (ERR) signaling pathway from Tox21 library (AID 1224849); further: nearly all actives have a fitted effect of over 15% in size
# Details: ERR reporter cell line, ONE-Glo luciferase, 18 h; at 92.4 µM (top of the series) unless noted
# Summary of the method: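 Luciferase activity in ERR pathway reporter cells served as the agonist readout; exposure lasted 18 h at 37 C, with ONE-Glo detection after 30 min at room temperature.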
row,SMILES,"activity change, positive = activation"
1,NC(=O)CI,-20% (inactive)
2,CCC(Cl)CCl (stereo unspecified),-1.76% (inactive)
3,O=C(O)C(F)(F)C(F)(F)C(F)(F)C(F)(F)C(F)(F)C(F)(F)C(F)(F)C(F)(F)C(F)(F)F,3.44% (inactive)
4,CCBr,6.77% (inactive)
5,CCOP(=O)(OCC)SCCSCC,-5.82% (inactive) and 8.45% (inactive)
6,Nc1nc(=S)[nH][nH]1,4.5% (inactive)
7,CC(C)(Cl)[N+](=O)[O-],-29.2% (inactive)
8,CCOP(=O)(OCC)Oc1ccc([N+](=O)[O-])cc1,-65.4% (inactive) and -61.8% (inactive)
9,O=C(NC(=O)c1c(F)cccc1F)Nc1ccc(OC(F)(F)C(F)OC(F)(F)F)c(Cl)c1 (stereo unspecified),-11.9% [at 42.5 µM] (inactive)
10,CC(C)N(CCC(C(N)=O)(c1ccccc1)c1ccccn1)C(C)C (stereo unspecified),2.39% [at 42.5 µM] (inactive)
11,O=C(O)CC(Cl)C(=O)O (stereo unspecified),7% (inactive)
12,NCC(CC(=O)O)c1ccc(Cl)cc1 (stereo unspecified),2.78% [at 0.349 µM] (inactive)
13,CCC(C)(NC(=O)c1cc(Cl)c(C)c(Cl)c1)C(=O)CCl (stereo unspecified),-68.6% (inactive)
14,N#C/C(N)=C(/N)C#N,0.178% (inactive)
15,Cn1sc(Cl)cc1=O,1.6% (inactive)
16,C=CC(=O)NCNC(=O)C=C,36.6% (active)
17,S=C=NCc1ccccc1,-18.1% (inactive)
18,C=CCN1CC[C@]23c4c5ccc(O)c4O[C@H]2C(=O)CC[C@@]3(O)[C@H]1C5,-6.24% [at 42.5 µM] (inactive)
19,COC(C)(C)CCC[C@H](C)C/C=C/C(C)=C/C(=O)OC(C)C,-23.3% (inactive)
20,CC(C)(OO)c1ccccc1,4.39% (inactive)
21,ClP(Cl)(Cl)(Cl)Cl,0.0891% (inactive)
22,CC(=O)C(C)(C)C,-0.0388% (inactive)
23,Cc1ccc(N)cc1C,19.9% (active)

# — PubChem BioAssay (Tox21)
